Common to all, as to assay: DAPPL (digital affinity profiling via proximity ligation, sequencing); 10 mM Tris-HCl pH 7.5, 50 mM NaCl, 1 mM DTT, 4% glycerol, room temperature, 30 min; GST-TFs on glutathione beads, 16-mer random dsDNA library, 0.1% formaldehyde crosslink after washing; high values mean tight binding
One assay addresses T1, FLI1 (Homo sapiens, UniProt Q01543 1-452).
T1 sequence: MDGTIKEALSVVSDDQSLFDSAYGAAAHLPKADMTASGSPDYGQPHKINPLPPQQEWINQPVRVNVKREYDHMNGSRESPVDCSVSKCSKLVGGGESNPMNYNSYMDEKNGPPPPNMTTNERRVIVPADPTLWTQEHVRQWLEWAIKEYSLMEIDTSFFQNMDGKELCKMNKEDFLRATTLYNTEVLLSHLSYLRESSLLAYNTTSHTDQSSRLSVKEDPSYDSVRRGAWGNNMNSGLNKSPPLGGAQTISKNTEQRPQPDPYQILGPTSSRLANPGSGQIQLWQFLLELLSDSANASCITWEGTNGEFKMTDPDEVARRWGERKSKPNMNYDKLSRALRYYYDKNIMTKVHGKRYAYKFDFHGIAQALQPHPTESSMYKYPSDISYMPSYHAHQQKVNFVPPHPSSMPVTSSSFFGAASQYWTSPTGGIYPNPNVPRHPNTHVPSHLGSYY
The note with it: protein: recombinant; tags: N-terminal GST; dsDNA, one strand shown. In a few lines:
(§1)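 Pools were built from human transcription factors expressed in yeast as GST fusions, captured on glutathione beads and DNA-barcoded, along with a tag-only sample. Incubation with 200 nmole of a 16-mer random double-stranded DNA library lasted 30 min at room temperature in Tris/NaCl/DTT/glycerol buffer, and was followed by washing, 0.1% formaldehyde crosslinking, proximity ligation, PCR amplification and Illumina NextSeq500 sequencing. Binding signal is the quotient of each hexamer's read frequency for a factor and its frequency for the tag-only sample.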

For another assay, the target named is T2, ELK1 (Homo sapiens, UniProt P19419 1-428).
T2 sequence: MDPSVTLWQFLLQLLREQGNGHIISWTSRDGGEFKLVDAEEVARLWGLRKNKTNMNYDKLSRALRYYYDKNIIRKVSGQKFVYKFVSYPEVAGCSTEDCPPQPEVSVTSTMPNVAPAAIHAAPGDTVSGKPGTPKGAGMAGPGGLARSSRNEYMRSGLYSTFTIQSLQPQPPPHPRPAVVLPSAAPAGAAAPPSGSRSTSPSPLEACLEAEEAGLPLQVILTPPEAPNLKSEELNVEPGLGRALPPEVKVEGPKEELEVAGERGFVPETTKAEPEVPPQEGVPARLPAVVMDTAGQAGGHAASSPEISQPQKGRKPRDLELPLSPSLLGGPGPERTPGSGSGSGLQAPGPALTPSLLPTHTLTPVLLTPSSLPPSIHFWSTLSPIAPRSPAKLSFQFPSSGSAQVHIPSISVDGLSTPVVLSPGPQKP
As to conditions: protein: recombinant; tags: N-terminal GST; dsDNA, one strand shown. In a few lines:
as §1

The next assay addresses T3, GABPA (Homo sapiens, UniProt Q06546 1-454).
T3 sequence: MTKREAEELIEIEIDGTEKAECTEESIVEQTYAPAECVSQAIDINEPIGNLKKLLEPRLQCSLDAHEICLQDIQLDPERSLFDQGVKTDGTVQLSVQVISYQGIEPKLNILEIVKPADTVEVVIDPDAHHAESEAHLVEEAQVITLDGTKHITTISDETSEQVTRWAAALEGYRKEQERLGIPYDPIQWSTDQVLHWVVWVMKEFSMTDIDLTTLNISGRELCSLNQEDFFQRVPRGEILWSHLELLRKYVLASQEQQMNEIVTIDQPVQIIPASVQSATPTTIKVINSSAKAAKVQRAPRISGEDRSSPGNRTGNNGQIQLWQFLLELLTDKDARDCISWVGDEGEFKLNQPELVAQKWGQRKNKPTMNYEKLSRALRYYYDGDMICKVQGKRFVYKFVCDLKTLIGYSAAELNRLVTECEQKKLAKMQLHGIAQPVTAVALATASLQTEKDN
The note with it: protein: recombinant; tags: N-terminal GST; dsDNA, one strand shown. In a few lines:
as §1

The next assay deals with T4, ERG (Homo sapiens, UniProt P11308 1-479).
T4 sequence: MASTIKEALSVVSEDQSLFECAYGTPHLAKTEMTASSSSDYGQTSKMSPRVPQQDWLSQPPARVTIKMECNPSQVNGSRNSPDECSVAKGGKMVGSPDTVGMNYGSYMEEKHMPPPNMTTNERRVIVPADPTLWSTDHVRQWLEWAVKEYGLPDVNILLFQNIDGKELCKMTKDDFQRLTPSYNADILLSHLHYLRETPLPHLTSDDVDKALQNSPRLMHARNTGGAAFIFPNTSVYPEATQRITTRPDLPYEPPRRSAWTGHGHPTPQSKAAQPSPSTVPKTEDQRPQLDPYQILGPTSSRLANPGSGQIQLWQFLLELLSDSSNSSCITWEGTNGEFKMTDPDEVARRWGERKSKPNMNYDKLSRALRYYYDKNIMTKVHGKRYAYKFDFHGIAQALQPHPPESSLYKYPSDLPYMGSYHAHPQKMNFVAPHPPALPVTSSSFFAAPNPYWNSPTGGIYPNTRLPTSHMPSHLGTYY
The note with it: protein: recombinant; tags: N-terminal GST; dsDNA, one strand shown. In a few lines:
as §1

Another assay deals with ELF1 (Homo sapiens, UniProt P32519 1-619). As to conditions: protein: recombinant; tags: N-terminal GST; dsDNA, one strand shown. The procedure, abridged: as §1
Chain of ELF1 (P32519 whole entry): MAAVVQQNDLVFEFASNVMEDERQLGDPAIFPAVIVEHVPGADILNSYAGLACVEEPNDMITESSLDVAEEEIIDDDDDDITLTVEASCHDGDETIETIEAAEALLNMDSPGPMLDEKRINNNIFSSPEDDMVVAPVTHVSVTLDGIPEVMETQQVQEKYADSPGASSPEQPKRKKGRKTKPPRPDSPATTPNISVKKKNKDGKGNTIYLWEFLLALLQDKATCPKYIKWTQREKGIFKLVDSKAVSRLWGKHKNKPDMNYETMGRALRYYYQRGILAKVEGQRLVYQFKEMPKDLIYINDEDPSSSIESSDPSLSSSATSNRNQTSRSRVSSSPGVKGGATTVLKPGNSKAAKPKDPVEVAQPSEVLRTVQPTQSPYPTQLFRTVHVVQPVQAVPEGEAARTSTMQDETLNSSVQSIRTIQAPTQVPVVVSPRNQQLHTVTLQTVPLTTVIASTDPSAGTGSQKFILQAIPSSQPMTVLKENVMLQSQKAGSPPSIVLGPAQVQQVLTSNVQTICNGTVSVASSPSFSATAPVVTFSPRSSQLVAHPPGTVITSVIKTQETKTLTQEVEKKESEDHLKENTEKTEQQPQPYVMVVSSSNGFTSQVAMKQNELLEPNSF
The target of a further assay is T5, EHF (Homo sapiens, UniProt Q9NZC4 1-300).
T5 sequence: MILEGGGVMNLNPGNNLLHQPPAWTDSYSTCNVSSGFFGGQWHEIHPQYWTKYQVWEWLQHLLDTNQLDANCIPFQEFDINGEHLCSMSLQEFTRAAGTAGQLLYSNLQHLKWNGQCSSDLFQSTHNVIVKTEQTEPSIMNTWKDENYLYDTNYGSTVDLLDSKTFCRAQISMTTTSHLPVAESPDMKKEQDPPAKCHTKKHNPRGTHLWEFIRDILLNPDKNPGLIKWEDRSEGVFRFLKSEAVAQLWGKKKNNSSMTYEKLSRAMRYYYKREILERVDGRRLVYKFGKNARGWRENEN
As to conditions: protein: recombinant; tags: N-terminal GST; dsDNA, one strand shown. The procedure, abridged:
as §1

Another assay addresses SPI1 (Homo sapiens, UniProt P17947 1-270). The note with it: protein: recombinant; tags: N-terminal GST; dsDNA, one strand shown. The procedure, abridged:
as §1

The target in another assay is SPIB (Homo sapiens, UniProt Q01892 1-262). As to conditions: protein: recombinant; tags: N-terminal GST; dsDNA, one strand shown. The procedure, abridged:
as §1

In another assay the target is T6, ELK3 (Homo sapiens, UniProt P41970 1-407).
T6 sequence: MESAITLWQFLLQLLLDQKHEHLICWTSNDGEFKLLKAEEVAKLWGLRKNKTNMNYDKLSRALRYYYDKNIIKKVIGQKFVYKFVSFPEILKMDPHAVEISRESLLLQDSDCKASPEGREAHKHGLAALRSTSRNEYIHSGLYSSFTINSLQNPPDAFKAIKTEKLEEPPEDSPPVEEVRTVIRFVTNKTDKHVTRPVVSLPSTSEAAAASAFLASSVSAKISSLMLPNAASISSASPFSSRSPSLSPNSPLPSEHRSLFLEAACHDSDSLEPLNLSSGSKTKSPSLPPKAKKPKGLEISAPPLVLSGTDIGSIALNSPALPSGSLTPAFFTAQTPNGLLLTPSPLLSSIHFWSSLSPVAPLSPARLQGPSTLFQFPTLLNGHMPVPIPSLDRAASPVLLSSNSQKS
The note with it: protein: recombinant; tags: N-terminal GST; dsDNA, one strand shown. In a few lines:
as §1

Another assay has as its target T7, FEV (Homo sapiens, UniProt Q99581 1-238).
T7 sequence: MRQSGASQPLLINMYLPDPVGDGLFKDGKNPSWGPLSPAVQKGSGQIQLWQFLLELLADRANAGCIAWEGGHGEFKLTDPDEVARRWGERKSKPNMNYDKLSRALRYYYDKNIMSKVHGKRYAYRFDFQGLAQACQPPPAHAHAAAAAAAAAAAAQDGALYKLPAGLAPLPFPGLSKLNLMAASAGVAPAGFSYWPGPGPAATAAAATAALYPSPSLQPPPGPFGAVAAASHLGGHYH
As to conditions: protein: recombinant; tags: N-terminal GST; dsDNA, one strand shown. In a few lines:
as §1

The target in the next assay is ETV5 (Homo sapiens, UniProt P41161 1-510). The note with it: protein: recombinant; tags: N-terminal GST; dsDNA, one strand shown. In a few lines: as §1
Chain of ETV5 (P41161 whole entry): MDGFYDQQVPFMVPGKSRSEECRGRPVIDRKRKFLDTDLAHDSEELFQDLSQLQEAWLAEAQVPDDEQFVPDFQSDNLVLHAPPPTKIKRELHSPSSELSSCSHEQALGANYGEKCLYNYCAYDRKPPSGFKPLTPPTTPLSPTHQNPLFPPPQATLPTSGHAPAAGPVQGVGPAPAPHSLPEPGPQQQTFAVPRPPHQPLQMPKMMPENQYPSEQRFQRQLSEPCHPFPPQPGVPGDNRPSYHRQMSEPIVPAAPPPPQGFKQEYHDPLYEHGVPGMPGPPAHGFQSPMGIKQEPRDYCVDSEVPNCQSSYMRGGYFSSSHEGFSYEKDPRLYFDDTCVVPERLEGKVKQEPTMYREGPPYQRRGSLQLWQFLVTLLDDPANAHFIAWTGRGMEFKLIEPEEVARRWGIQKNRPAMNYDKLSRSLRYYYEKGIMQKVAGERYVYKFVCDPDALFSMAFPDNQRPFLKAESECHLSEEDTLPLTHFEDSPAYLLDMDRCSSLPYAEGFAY
A further assay deals with HSF1 (Homo sapiens, UniProt Q00613 1-529). The note with it: protein: recombinant; tags: N-terminal GST; chain copies: 3; dsDNA, one strand shown. The procedure, abridged:
as §1

The target of the next assay is T8, SPIC (Homo sapiens, UniProt Q8N5J4 1-248).
T8 sequence: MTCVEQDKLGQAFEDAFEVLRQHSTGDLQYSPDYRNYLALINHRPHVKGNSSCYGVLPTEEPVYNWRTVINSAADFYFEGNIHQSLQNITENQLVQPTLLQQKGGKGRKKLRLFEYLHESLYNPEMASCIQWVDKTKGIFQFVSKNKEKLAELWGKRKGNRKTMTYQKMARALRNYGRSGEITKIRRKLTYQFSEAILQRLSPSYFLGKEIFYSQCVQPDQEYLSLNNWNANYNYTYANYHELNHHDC
As to conditions: protein: recombinant; tags: N-terminal GST; dsDNA, one strand shown. In a few lines: as §1

The next assay concerns the target ELF4 (Homo sapiens, UniProt Q99607 1-663). As to conditions: protein: recombinant; tags: N-terminal GST; dsDNA, one strand shown. The procedure, abridged:
as §1

A further assay deals with T9, ELK4 (Homo sapiens, UniProt P28324-2 1-405).
T9 sequence: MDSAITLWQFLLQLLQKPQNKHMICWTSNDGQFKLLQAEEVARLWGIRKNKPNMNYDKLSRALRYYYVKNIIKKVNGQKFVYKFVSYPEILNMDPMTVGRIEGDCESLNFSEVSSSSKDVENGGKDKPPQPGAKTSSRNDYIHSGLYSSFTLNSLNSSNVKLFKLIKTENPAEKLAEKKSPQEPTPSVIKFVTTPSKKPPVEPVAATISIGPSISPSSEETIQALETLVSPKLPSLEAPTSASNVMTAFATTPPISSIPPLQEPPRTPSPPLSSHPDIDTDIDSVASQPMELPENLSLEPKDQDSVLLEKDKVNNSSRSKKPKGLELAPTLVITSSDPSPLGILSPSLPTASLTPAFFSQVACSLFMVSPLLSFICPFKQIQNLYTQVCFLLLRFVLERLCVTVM
As to conditions: protein: recombinant; tags: N-terminal GST; dsDNA, one strand shown. In a few lines: as §1

The target in a further assay is T10, ETV2 (Homo sapiens, UniProt O00321 1-342).
T10 sequence: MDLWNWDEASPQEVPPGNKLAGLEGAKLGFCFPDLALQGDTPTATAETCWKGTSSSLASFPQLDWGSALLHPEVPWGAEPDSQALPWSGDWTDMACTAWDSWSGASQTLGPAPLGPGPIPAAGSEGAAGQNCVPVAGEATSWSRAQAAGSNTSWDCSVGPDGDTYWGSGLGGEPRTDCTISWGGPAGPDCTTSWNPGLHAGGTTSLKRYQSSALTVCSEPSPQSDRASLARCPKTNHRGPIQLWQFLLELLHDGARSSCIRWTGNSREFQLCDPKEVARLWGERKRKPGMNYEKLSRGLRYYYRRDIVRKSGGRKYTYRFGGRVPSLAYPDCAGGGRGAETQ
The note with it: protein: recombinant; tags: N-terminal GST; dsDNA, one strand shown. The procedure, abridged:
as §1

In the next assay the target is T11, ELF3 (Homo sapiens, UniProt P78545 1-371).
T11 sequence: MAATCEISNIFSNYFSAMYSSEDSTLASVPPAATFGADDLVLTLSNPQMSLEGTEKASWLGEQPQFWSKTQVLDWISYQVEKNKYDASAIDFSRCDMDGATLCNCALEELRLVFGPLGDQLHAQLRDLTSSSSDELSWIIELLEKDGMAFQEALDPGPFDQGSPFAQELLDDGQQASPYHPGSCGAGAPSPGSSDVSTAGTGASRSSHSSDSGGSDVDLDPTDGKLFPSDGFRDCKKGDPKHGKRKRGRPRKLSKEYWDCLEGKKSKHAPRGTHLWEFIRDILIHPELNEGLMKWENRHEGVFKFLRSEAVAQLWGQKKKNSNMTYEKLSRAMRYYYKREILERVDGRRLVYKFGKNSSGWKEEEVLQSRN
The note with it: protein: recombinant; tags: N-terminal GST; dsDNA, one strand shown. The procedure, abridged: as §1

Another assay has as its target CRX (Homo sapiens, UniProt O43186 1-299). The note with it: protein: recombinant; tags: N-terminal GST; dsDNA, one strand shown. In a few lines: as §1
A further assay addresses ETV1 (Homo sapiens, UniProt P50549 1-477). The note with it: protein: recombinant; tags: N-terminal GST; dsDNA, one strand shown. The procedure, abridged: as §1

Chain of ETV1 (P50549 whole entry): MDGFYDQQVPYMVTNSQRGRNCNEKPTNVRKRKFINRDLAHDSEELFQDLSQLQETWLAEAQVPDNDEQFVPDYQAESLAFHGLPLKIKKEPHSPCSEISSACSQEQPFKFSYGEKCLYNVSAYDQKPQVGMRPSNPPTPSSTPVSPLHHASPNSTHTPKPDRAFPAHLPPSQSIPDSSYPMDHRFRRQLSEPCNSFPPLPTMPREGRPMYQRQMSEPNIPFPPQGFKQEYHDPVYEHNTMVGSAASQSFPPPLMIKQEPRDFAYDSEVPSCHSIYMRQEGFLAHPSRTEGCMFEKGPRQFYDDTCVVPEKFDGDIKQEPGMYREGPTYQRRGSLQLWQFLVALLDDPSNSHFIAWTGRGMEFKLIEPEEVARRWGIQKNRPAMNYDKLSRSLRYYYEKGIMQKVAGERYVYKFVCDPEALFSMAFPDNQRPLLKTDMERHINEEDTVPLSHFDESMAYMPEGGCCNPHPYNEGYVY
Chain of SPIB (Q01892 whole entry): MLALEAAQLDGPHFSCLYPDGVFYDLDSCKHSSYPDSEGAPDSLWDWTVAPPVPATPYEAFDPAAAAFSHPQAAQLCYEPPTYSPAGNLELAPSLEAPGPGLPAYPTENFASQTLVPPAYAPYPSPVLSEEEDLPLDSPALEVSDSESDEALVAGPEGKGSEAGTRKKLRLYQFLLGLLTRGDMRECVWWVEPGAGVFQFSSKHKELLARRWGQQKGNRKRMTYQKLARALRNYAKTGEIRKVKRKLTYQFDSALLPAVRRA
Chain of HSF1 (Q00613 whole entry): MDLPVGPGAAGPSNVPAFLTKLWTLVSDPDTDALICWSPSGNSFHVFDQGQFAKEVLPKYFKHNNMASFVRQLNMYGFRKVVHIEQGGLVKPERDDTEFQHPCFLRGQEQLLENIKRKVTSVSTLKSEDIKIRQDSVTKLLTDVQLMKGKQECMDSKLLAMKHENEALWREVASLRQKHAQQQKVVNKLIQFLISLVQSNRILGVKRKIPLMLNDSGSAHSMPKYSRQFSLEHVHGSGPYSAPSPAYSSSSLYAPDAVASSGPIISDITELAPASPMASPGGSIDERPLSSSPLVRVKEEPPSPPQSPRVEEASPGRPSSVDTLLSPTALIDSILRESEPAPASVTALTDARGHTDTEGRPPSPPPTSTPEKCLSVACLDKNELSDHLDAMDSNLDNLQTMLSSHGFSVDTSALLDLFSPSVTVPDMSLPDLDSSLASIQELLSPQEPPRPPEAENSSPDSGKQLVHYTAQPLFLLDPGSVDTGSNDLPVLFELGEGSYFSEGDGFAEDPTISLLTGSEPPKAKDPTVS
Chain of CRX (O43186 whole entry): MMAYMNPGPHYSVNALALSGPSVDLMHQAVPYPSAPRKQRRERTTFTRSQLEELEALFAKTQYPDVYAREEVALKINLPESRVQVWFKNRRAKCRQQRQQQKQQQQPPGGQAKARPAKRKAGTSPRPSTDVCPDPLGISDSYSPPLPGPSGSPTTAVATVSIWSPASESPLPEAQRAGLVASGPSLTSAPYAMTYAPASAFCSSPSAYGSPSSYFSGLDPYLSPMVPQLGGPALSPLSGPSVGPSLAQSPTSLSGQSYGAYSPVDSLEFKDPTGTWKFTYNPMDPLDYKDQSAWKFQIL
Chain of ELF4 (Q99607 whole entry): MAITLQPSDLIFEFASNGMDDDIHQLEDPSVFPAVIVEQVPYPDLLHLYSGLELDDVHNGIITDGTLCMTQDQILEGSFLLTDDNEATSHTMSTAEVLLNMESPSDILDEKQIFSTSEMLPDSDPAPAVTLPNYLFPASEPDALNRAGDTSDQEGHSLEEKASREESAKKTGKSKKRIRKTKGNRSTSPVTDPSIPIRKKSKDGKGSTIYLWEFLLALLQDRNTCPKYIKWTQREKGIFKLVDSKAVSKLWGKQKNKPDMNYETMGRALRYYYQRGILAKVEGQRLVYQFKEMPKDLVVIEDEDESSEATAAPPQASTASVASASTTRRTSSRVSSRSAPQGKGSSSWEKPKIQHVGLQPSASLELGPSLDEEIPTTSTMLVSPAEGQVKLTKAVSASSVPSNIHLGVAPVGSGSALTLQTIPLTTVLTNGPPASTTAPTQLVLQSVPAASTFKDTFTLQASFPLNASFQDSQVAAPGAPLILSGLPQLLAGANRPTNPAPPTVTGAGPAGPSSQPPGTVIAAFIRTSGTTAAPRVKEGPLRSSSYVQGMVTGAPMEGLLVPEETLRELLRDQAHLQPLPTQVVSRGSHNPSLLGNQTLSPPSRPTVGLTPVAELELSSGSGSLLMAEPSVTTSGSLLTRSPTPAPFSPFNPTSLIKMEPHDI

For the sequence ATTCTT, the binding signal in the assay with FLI1 was 1.48 fold enrichment (6-mer frequency, TF over GST control); with ELK1 it was 1.44 fold enrichment (6-mer frequency, TF over GST control); with GABPA it was 1.49 fold enrichment (6-mer frequency, TF over GST control); in the assay with ERG, 1.5 fold enrichment (6-mer frequency, TF over GST control); with ELF1, 1.51 fold enrichment (6-mer frequency, TF over GST control); with EHF, 1.45 fold enrichment (6-mer frequency, TF over GST control). Also, the binding signal was 1.44 fold enrichment (6-mer frequency, TF over GST control) in the assay with SPI1; 1.56 fold enrichment (6-mer frequency, TF over GST control) with SPIB; 1.61 fold enrichment (6-mer frequency, TF over GST control) with ELK3; 1.4 fold enrichment (6-mer frequency, TF over GST control) in the assay with FEV; 1.4 fold enrichment (6-mer frequency, TF over GST control) with ETV5; 1.99 fold enrichment (6-mer frequency, TF over GST control) with HSF1. Moreover, the binding signal was 1.56 fold enrichment (6-mer frequency, TF over GST control) with SPIC; 1.47 fold enrichment (6-mer frequency, TF over GST control) with ELF4; 1.51 fold enrichment (6-mer frequency, TF over GST control) with ELK4; 1.37 fold enrichment (6-mer frequency, TF over GST control) with ETV2; 1.45 fold enrichment (6-mer frequency, TF over GST control) with ELF3; 1.77 fold enrichment (6-mer frequency, TF over GST control) in the assay with CRX. Further, the binding signal with ETV1 is 1.56 fold enrichment (6-mer frequency, TF over GST control).

Source of the values: paper PMC7862700, “An all-to-all approach to the identification of sequence-specific readers for epigenetic DNA modifications on cytosine”.
